# Sampled rows, rich in hits. Any-hit rate of the full collection: about 3.1%.
# BoNT F protease: BoNT/F light chain protease inhibitors, primary screen, biochemical, flow cytometry, MLPCN library; Botulinum neurotoxin type F light chain protease (Clostridium botulinum); Multiplex microsphere protease cleavage assay; inhibition, % at 10 µM; 360,000 tested, 0.22% active; in the data active = inhibition above about 35%, passing the limit was not always enough; inconclusive = no clear call, values can overlap the other calls
# Anthrax LF inh2: Bacillus anthracis LF protease inhibitors, primary screen, biochemical, multiplex microsphere, MLPCN library. Lethal factor (Bacillus anthracis), P15917. multiplex microsphere protease cleavage assay. inhibition, % at 10 µM. 360,000 tested, 0.12% active. AID 588501, 2011
# Target sequence (P15917 whole entry, looked up): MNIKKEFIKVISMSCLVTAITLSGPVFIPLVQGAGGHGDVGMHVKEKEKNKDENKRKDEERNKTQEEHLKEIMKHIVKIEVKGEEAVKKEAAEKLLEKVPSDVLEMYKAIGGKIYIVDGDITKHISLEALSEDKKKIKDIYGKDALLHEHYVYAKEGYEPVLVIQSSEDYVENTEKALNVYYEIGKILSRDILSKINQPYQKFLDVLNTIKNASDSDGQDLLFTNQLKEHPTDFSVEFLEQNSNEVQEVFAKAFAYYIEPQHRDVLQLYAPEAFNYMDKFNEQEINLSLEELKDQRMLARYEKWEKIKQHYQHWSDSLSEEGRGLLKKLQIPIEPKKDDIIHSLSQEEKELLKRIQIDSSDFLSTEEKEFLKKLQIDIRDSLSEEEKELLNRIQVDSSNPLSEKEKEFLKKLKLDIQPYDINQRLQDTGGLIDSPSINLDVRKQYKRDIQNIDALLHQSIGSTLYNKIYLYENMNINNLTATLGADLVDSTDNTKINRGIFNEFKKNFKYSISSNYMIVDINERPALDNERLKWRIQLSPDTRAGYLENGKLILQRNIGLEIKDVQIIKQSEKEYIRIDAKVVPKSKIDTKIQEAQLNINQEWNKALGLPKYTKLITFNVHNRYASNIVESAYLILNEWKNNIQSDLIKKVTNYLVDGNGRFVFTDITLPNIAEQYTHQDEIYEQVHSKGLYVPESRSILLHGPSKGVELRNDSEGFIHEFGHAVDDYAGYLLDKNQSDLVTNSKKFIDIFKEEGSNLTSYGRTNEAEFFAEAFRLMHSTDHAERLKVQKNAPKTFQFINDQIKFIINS
# BoNT-A LC inh2: BoNT/A light chain protease inhibitors, primary screen, biochemical, flow cytometry, MLPCN library | 360,000 tested, 0.17% active | multiplex microsphere protease substrate cleavage | inhibition, % at 10 µM | Botulinum neurotoxin type A light chain protease (Clostridium botulinum A str. ATCC 3502)
# SSB-PriA inh: inhibitors of Klebsiella pneumoniae PriA binding to SSB C-terminal tail, primary screen, biochemical, AlphaScreen; PriA–SSB C-terminal tail interaction (Klebsiella pneumoniae); AlphaScreen SSBct-PriA binding, biotinylated peptide; inhibition, % at 33 µM; 430,000 tested, 0.6% active; AID 1272365, 2023; in the data active = inhibition mostly above about 37%, no sharp cut-off; inactive = mostly below about 20%
# Autofluor counter: compound fluorescence in toxin protease inhibitor counterscreen; 360,000 tested, 3.1% active; compound autofluorescence counterscreen, microsphere flow cytometry; stronger effect = higher value; AID 624483; fluorescence intensity (no concentration beside the values); in the data active = fluorescence intensity above about 16000; inconclusive = no clear call, values can overlap the other calls
# A number is an active result; n = inactive; u = inconclusive; x = no result shown; ! = not active in a repeat. Rule as the data show it, unless noted: active = inhibition above about 30%; inconclusive = no clear call, values can overlap the other calls; inactive = below that.
SMILES,BoNT F protease,Anthrax LF inh2,BoNT-A LC inh2,SSB-PriA inh,Autofluor counter
Nc1nonc1-n1nnc(C(=O)NN=Cc2ccc(OCc3ccccc3)cc2)c1CN1CCCCC1,x,x,x,n,x
Cc1sc(NC(=O)CCOc2ccccc2)c(C(N)=O)c1C,x,x,x,n,x
O=C(C1CC1)N1CCSC(c2cc(F)ccc2F)CC1 (stereo not drawn),x,x,x,n,x
COc1ccc(OC)c(C2=NOC(C(=O)Nc3ccccc3SC)C2)c1 (stereo not drawn),n,n,n,n,n
O=c1c2ccccc2sn1-c1cc(S(=O)(=O)N2CCOCC2)ccc1N1CCOCC1,n,n,83,n,n
O=C1/C(=C/C=C/c2ccccc2)Oc2c1ccc(O)c2CN1CCN(CCO)CC1,n,n,n,n,n
CCCCC(=O)Nc1ccc(C(=O)Nc2cccnc2)cc1,n,n,n,n,16977
O=c1[nH]c2cc3c(cc2cc1C(c1nnnn1C1CCCC1)N1CCSCC1)OCCO3 (stereo not drawn),n,n,n,n,n
COc1ccc(C(O)=C2C(=O)C(=O)N(CC3CCCO3)C2c2cc(OC)ccc2OC)cc1 (stereo not drawn),x,x,x,n,x
COc1ccc(NC(=O)CN(c2ccc(OC)cc2)S(=O)(=O)c2c(C)nn(C)c2C)cc1,n,n,n,n,n
CC1=CC(=NNc2ccccc2[N+](=O)[O-])CC(C)(C)C1,x,x,x,117,x
Cc1cccc(NC(=O)C2CCCN(C(=O)Nc3ccccc3)C2)c1C (stereo not drawn),n,n,u,n,22928
CC(C)(C)c1ccc(-c2nnc3sc(-c4ccccn4)nn23)cc1,n,n,n,46,n
Nc1c(N)c2cccnc2c2ncccc12,x,x,x,95,x
O=C(C1=C(O)C(=O)N(CCN2CCOCC2)C1c1cccnc1)c1cc2ccccc2o1 (stereo not drawn),n,n,n,n,19706
N#Cc1nc(-c2ccc(Cl)cc2)oc1N1CCCCCC1,x,x,x,59,x
O=C1C2CC=CCC2C(=O)N1CC(=O)N(Cc1ccccc1)C1CCS(=O)(=O)C1 (stereo not drawn),n,n,n,n,22395
Cc1c(Cl)cccc1Nc1nc(N)nc(CSc2ncccn2)n1,n,n,n,n,20532
Cc1ccc(Nc2nc(C(=O)NCc3ccc(S(N)(=O)=O)cc3)cs2)c(C)c1,x,x,x,n,x
C=CCn1c(Cc2cccs2)nnc1SCC(=O)NC1CC1,n,n,n,n,n
O=[N+]([O-])c1cc(Cl)cc(C=NNC(=S)Nc2ccc(S(=O)(=O)N3CCOCC3)cc2)c1O,x,x,x,67,x
CCOC(=O)CSc1nnc(NC(=O)c2cccc(S(=O)(=O)N3CCCCCC3)c2)s1,n,n,n,n,24044
O=C(/C=C/c1ccco1)NC(=S)NNC(=O)c1cnccn1,x,x,x,65.6,x
COc1ccc2c(c1)C1(Nc3ccccc3-c3nc4ccccc4n31)C(=O)N2C (stereo not drawn),n,n,n,n,n
CCn1nc(C)cc1C(=O)Nc1nnc(-c2ccc3c(c2)OCCO3)o1,x,x,x,n,x
SMILES,BoNT F protease,Anthrax LF inh2,BoNT-A LC inh2,SSB-PriA inh,Autofluor counter
O=c1[nH]cnc2sc3c(c12)CCCC3,n,n,n,n,23869
COc1cc(/C=C2\SC(=S)N(CC(=O)Nc3ccccn3)C2=O)cc(OC)c1OC,n,n,39,n,n
CCOc1ccc(-c2nnc3ccc(SCC(=O)Nc4nc(C)cs4)nn23)cc1,x,x,x,n,x
Cc1ccc(Cl)c2sc(N(CCN3CCOCC3)C(=O)c3ccco3)nc12,x,x,x,n,x
COc1ccccc1NC(=O)NCC(c1ccc2c(c1)CCCN2C)N1CCN(C)CC1 (stereo not drawn),x,x,x,n,x
CC(=O)Oc1c(Cl)c(N2CCOCC2)c(OC(C)=O)c2ccccc12,n,n,n,n,17480
O=C(Nc1ccc(O)cc1)C1CC=CCC1 (stereo not drawn),n,n,u,n,18689
COc1cccc(/C=C/C(=O)OCC(=O)c2c[nH]c3ccccc23)c1OC,n,n,39.1,n,n
O=C(NCCCS(=O)(=O)N1CCN(c2ccccc2F)CC1)C1CC1,x,x,x,n,x
C=CCn1cccc(/C=C/C(=O)c2ccc(C(C)(C)C)cc2)c1=S,n,n,30,n,n
COCCNC(=O)CSc1nc2cc(OC)c(OC)cc2c(=O)n1Cc1ccc(OC)cc1,n,n,u,n,22751
Cc1ccc(-c2noc(CN(C(=O)c3cccc(Br)c3)C(C)C)n2)cc1,n,n,n,n,n
Cc1cc(C)n2nc(SCCC(=O)NCCc3ccccc3)nc2n1,n,n,n,n,18555
O=C(NCC(c1ccsc1)N1CCOCC1)c1c(F)cccc1Cl (stereo not drawn),x,x,x,n,x
Nc1nonc1-c1noc(COc2ccccc2Cl)n1,n,n,n,n,n
COc1cccc(NC(=O)C(=O)NCCC(C)C)c1,x,x,x,n,x
CSC(=NS(=O)(=O)c1cccs1)Nc1ccc(Cl)cc1,x,x,x,n,x
COC(=O)C1=C(O)C(C(=O)OC)C(c2ccc(C)cc2)C(C#N)(C#N)C1c1ccc(C)cc1 (stereo not drawn),n,n,n,n,22296
CN(C)c1ccc(CNn2cnnc2SCc2ccc(F)cc2)cc1,n,n,n,n,n
Cc1ccc(C=NNC(=O)c2sccc2OCc2ccc(F)cc2)cc1,x,x,x,n,x
O=C(C1CCC(=O)N1Cc1ccc(F)cc1)N1CCC2(CC1)OCCO2 (stereo not drawn),n,n,n,n,n
COc1ccccc1NC(=O)CSc1nc2n[nH]c(C)c2c(=N)n1-c1ccccc1Cl,n,n,n,n,22575
Cc1nn(C)c(C)c1S(=O)(=O)N1CCC(C(=O)NC2CCCc3ccccc32)CC1 (stereo not drawn),n,n,n,n,n
C=CCn1c(Cc2cccs2)nnc1SCC(=O)Nc1cccc(OC)c1,n,n,n,n,16319
COc1cnc(-c2ccccn2)nc1N(C)C,n,n,n,98.4,n
SMILES,BoNT F protease,Anthrax LF inh2,BoNT-A LC inh2,SSB-PriA inh,Autofluor counter
Cc1cc(C)c2sc(N(CCCN(C)C)C(=O)c3ccc(S(=O)(=O)N4CCc5ccccc5C4)cc3)nc2c1,n,n,n,n,n
COc1ccc2nc(NC(=O)CSc3nnc4n3C(C)(C)Cc3ccccc3-4)sc2c1,n,n,n,n,16715
Cc1ccc(NC(=O)Cn2nnc(C(=O)NCc3ccccc3)c2N)cc1C,n,n,n,n,23778
COc1ccc(S(=O)(=O)NCc2ccco2)cc1C(=O)O,x,x,x,38.0!,x
Cc1ccc2cc(C(c3nnnn3Cc3ccccc3)N3CCc4ccccc43)c(=O)[nH]c2c1C (stereo not drawn),n,n,n,n,20150
C=CCn1c(=O)c2ccccc2n2c(SCC(=O)/C(C#N)=C(\C)N)nnc12,n,n,u,n,24633!
COc1ccc(C(=O)/C=C/c2ccc(-c3ccc(F)cc3)o2)cc1,x,x,x,n,x
O=C(CSc1cccc2cccnc12)NN=Cc1ccncc1,x,x,x,n,x
O=S(=O)(Nc1cccnc1Cl)c1ccc2c(c1)OCCO2,n,n,u,n,16615
CCn1cc(C(=O)OC(C)C(=O)Nc2c(C)n(C)n(-c3ccccc3)c2=O)c(=O)c2ccc(C)nc21 (stereo not drawn),n,n,n,n,n
CC(=NNC(=O)Cc1ccc(Cl)cc1)c1ccc(F)cc1,x,x,x,n,x
